# Source: PubChem BioAssay (EPA / NIEHS)
# Records with an inconclusive call do not appear. Calls of active or inactive are those of the source. How the source made its calls, unless noted: active means hit-call score of the fitted dose curve at least 0.9, where 1 is the maximum; inactive means score below 0.9.
# Key:
# [1] = read-out: Monokine induced gamma interferon (MIG), CXCL9 (gene 4283); assay: BSK_SAg_MIG: BioMAP Diversity Plus: SAg Assay for Monokine induced gamma interferon (MIG) Biomarker Activity (AID 2283092); settings: primary human HUVEC with PBMC; actives raise or lower the signal
# Summary of the method: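 HUVEC plus human PBMC co-culture, chemicals dosed and MIG (CXCL9) quantified by ELISA at 24 h. Bidirectional curve fitting against DMSO as negative control and baseline, so both gain and loss of signal count as activity.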
# [2] = BSK_SAg_PBMCCytotoxicity: PBMC Cytotoxicity Assessment in the BioMAP Diversity Plus: SAg Assay (AID 2283093); settings: primary human HUVEC with PBMC;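 further: PBMC viability measured as Alamar Blue reduction fluorescence at 546/580 nm; fitted both ways against DMSO so a hit may be loss or gain of signal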;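 on AC50: PBMC superantigen activated with SEB plus TSST-1 one hour after compound addition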
# Summary of the method: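 Alamar Blue reduction (6 h, 546/580 nm) reports PBMC cytotoxicity after 90 h superantigen activation (SEB, TSST-1; 20 ng/mL final each) with 1 h compound pre-treatment. Gain or loss of signal fitted versus DMSO.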
# [3] = read-out: Interleukin-8 (IL8), CXCL8 (gene 3576); assay: BSK_SAg_IL8: BioMAP Diversity Plus: SAg Assay for Interleukin-8 (IL8) Biomarker Activity (AID 2283094); settings: primary human HUVEC with PBMC; actives raise or lower the signal
# Summary of the method: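 Chemicals were dosed onto a human endothelial–PBMC co-culture, and IL-8 was quantified by ELISA after 24 h. Both increases and decreases were fitted relative to DMSO.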
# [4] = BSK_SAg_Proliferation: Cell Proliferation Assessment in the BioMAP Diversity Plus: SAg Assay (AID 2283095); settings: primary human HUVEC with PBMC;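 further: relative cell number as total protein by SRB absorbance in sub-confluent culture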
# Summary of the method: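 Absorbance of sulforhodamine B at 560 nm reports total protein in a human vascular endothelial/PBMC co-culture after 96 h chemical exposure. Gain or loss of signal is fitted in both directions against DMSO.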
# [5] = BSK_SAg_SRB: Viability Assessment in the BioMAP Diversity Plus: SAg Assay (AID 2283096); settings: primary human HUVEC with PBMC;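 further: cells read one day after compound addition; hits may be either gain or loss of signal compared with DMSO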
# Summary of the method: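 This overt-cytotoxicity endpoint quantifies protein in human endothelial/PBMC co-cultures at 24 h using SRB absorbance (560 nm) after trichloroacetic acid fixation. Values reflect signal change from the DMSO negative control, fitted bidirectionally.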
# [6] = molecular target: human CYP19A1, CYP19A1 (gene 1588) (UniProt P11511); assay: NVS_ADME_hCYP19A1: NovaScreen (NVS) CYP450-related Enzyme Activity (ADME) Assay for human CYP19A1 (AID 2283098; active means hit-call score of the fitted dose curve at least 0.9, where 1 is the maximum)
# Summary of the method: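 Compounds were first screened at 10 uM in duplicate against purified enzyme, with a fluorogenic substrate and fluorescence intensity detection after 0.5 h. Inhibition appears as reduced signal against acetonitrile control.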
# [7] = molecular target: human Acid Phosphatase 1 (ACP1), ACP1 (gene 52) (UniProt P24666); assay: NVS_ENZ_hACP1: NovaScreen (NVS) Enzymatic Assay for human Acid Phosphatase 1 (ACP1) (AID 2283136; active means hit-call score of the fitted dose curve at least 0.9, where 1 is the maximum)
# Summary of the method: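 Cell-free fluorescence read-out of phosphatase activity, substrate and product separated by mobility shift, taken 1.5 h after compound addition; protein produced in Sf9. Single 25 uM duplicate screen, followed by concentration series for actives, scored as signal loss relative to DMSO.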
# [8] = molecular target: human CYP2A6, CYP2A6 (gene 1548) (UniProt P11509); assay: NVS_ADME_hCYP2A6: NovaScreen (NVS) CYP450-related Enzyme Activity (ADME) Assay for human CYP2A6 (AID 2283099; active means hit-call score of the fitted dose curve at least 0.9, where 1 is the maximum)
# Summary of the method: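 Recombinant human CYP2A6 from insect cells was incubated with chemical for 0.5 h and activity read by fluorescence. Single-concentration duplicates at 10 uM preceded concentration-response testing to 20 uM, with activity referenced to acetonitrile.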
# [9] = molecular target: human CYP1A1, CYP1A1 (gene 1543) (UniProt P04798); assay: NVS_ADME_hCYP1A1: NovaScreen (NVS) CYP450-related Enzyme Activity (ADME) Assay for human CYP1A1 (AID 2283100; active means hit-call score of the fitted dose curve at least 0.9, where 1 is the maximum)
# Summary of the method: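 Compounds first went through duplicate single-concentration testing at 10 uM against purified CYP1A1. Those passing a threshold such as 30% inhibition entered singleton dose-response, highest concentration 20 uM. Signal was fluorescence measured after 1 hour.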
# [10] = molecular target: human CYP2B6, CYP2B6 (gene 1555) (UniProt P20813); assay: NVS_ADME_hCYP2B6: NovaScreen (NVS) CYP450-related Enzyme Activity (ADME) Assay for human CYP2B6 (AID 2283101; active means hit-call score of the fitted dose curve at least 0.9, where 1 is the maximum)
# Summary of the method: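 Recombinant human CYP2B6 with fluorogenic substrate, read by fluorescence intensity 1 h after dosing. Primary screen in duplicate at 10 uM, actives followed in concentration series; signal loss relative to acetonitrile control.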
# [11] = molecular target: human CYP1A2, CYP1A2 (gene 1544) (UniProt P05177); assay: NVS_ADME_hCYP1A2: NovaScreen (NVS) CYP450-related Enzyme Activity (ADME) Assay for human CYP1A2 (AID 2283102; active means hit-call score of the fitted dose curve at least 0.9, where 1 is the maximum;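 on AC50: fluorescence from turnover of a fluorogenic substrate by recombinant insect-cell CYP1A2; potency for inhibition since loss of fluorescence marks reduced CYP1A2 activity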)
# Summary of the method: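 Compounds were tested at 10 uM in duplicate against recombinant CYP1A2 produced in insect cells. Enzyme activity was measured by fluorescence 0.5 h after dosing, with loss of signal versus acetonitrile control. Active compounds were re-tested in concentration series.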
# [12] = molecular target: human CYP2D6, CYP2D6 (gene 1565) (UniProt P10635); assay: NVS_ADME_hCYP2D6: NovaScreen (NVS) CYP450-related Enzyme Activity (ADME) Assay for human CYP2D6 (AID 2283107; active means hit-call score of the fitted dose curve at least 0.9, where 1 is the maximum)
# Summary of the method: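 Compounds were first tested in duplicate at 10 uM against recombinant enzyme produced in insect cells, with substrate turnover measured by fluorescence after 1 hour. Decreased signal, referenced to acetonitrile vehicle, was taken as reduced enzyme activity. Active chemicals went on to concentration-response testing.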
# [13] = molecular target: Cytochrome P450 2C19 (Homo sapiens) (UniProt P33261); assay: NVS_ADME_hCYP2C19: NovaScreen (NVS) CYP450-related Enzyme Activity (ADME) Assay for human CYP2C19 (AID 2283113; active means hit-call score of the fitted dose curve at least 0.9, where 1 is the maximum;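 on AC50: potency for inhibition seen as loss of fluorescent signal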)
# Summary of the method: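 Chemicals first screened in duplicate at 10 uM against recombinant human enzyme produced in insect cells; confirmed actives then run as concentration series. Fluorogenic substrate turnover read by fluorescence after 1 h, normalised to acetonitrile.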
# [14] = molecular target: human Beta-secretase (BACE), BACE1 (gene 23621) (UniProt P56817); assay: NVS_ENZ_hBACE: NovaScreen (NVS) Enzymatic Assay for human Beta-secretase (BACE) (AID 2283140; active means hit-call score of the fitted dose curve at least 0.9, where 1 is the maximum;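 further: hits are inhibitors that reduce fluorescent substrate signal versus DMSO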)
# Summary of the method: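 Fluorescence intensity read-out of protease activity defines this endpoint; signal loss relative to DMSO baseline marks inhibition. Recombinant enzyme from SF9 cells, cell-free format, 1 h exposure. Single-concentration duplicate screen (25 uM) precedes concentration-series follow-up.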
# [15] = molecular target: human CYP2C9, CYP2C9 (gene 1559) (UniProt P11712); assay: NVS_ADME_hCYP2C9: NovaScreen (NVS) CYP450-related Enzyme Activity (ADME) Assay for human CYP2C9 (AID 2283108; active means hit-call score of the fitted dose curve at least 0.9, where 1 is the maximum)
# Summary of the method: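 Cell-free assay of recombinant human CYP2C9 produced in Sf9 cells, with enzyme activity read by fluorescence intensity 0.75 h after compound addition. Loss of signal versus an acetonitrile negative control indicates inhibition. Primary screen used 10 uM in duplicate; actives were retested in concentration series.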
# [16] = molecular target: Cytochrome P450 3A4 (Homo sapiens) (UniProt P08684); assay: NVS_ADME_hCYP3A4: NovaScreen (NVS) CYP450-related Enzyme Activity (ADME) Assay for human CYP3A4 (AID 2283110; active means hit-call score of the fitted dose curve at least 0.9, where 1 is the maximum)
# Summary of the method: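 Activity is derived from decreased fluorescence intensity relative to acetonitrile, measured 0.33 hour after dosing insect-cell-expressed CYP3A4 in a cell-free format. Screening used 10 uM in duplicate before concentration-response follow-up.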
# [17] = molecular target: human AKT serine/threonine Kinase 1 (AKT1), AKT1 (gene 207) (UniProt P31749); assay: NVS_ENZ_hAKT1: NovaScreen (NVS) Enzymatic Assay for human AKT serine/threonine Kinase 1 (AKT1) (AID 2283138; active means hit-call score of the fitted dose curve at least 0.9, where 1 is the maximum)
# Summary of the method: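 Compounds were first tested in duplicate at 25 uM, and those passing a threshold such as 30% inhibition were run in concentration-response to a maximum of 50 uM. Enzyme activity was measured after 1 h by fluorescence following substrate/product mobility-shift separation.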
# [18] = molecular target: human AKT serine/threonine Kinase 2 (AKT2), AKT2 (gene 208) (UniProt P31751); assay: NVS_ENZ_hAKT2: NovaScreen (NVS) Enzymatic Assay for human AKT serine/threonine Kinase 2 (AKT2) (AID 2283141; active means hit-call score of the fitted dose curve at least 0.9, where 1 is the maximum)
# Summary of the method: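 Cell-free fluorescence/electrophoretic mobility shift readout of recombinant human AKT2 activity, 1 h after chemical dosing. Duplicate primary screen at 25 uM, then singleton concentration-response up to 50 uM; loss of signal versus DMSO baseline.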
# Chain of human CYP2B6, CYP2B6 (gene 1555) (P20813 whole entry, looked up): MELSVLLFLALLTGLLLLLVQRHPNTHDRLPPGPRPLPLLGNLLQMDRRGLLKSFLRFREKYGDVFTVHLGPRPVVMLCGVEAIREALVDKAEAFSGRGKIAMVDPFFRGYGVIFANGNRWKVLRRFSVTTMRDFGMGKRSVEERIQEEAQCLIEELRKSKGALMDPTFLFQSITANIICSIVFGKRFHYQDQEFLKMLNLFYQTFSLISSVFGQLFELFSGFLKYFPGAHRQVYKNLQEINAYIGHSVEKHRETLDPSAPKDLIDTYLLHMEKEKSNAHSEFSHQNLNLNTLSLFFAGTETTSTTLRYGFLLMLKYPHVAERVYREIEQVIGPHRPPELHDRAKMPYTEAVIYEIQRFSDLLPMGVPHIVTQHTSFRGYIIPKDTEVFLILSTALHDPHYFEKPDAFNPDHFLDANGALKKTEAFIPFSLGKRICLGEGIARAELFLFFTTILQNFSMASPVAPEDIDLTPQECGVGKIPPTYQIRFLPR
# Chain of human Beta-secretase (BACE), BACE1 (gene 23621) (P56817 whole entry, looked up): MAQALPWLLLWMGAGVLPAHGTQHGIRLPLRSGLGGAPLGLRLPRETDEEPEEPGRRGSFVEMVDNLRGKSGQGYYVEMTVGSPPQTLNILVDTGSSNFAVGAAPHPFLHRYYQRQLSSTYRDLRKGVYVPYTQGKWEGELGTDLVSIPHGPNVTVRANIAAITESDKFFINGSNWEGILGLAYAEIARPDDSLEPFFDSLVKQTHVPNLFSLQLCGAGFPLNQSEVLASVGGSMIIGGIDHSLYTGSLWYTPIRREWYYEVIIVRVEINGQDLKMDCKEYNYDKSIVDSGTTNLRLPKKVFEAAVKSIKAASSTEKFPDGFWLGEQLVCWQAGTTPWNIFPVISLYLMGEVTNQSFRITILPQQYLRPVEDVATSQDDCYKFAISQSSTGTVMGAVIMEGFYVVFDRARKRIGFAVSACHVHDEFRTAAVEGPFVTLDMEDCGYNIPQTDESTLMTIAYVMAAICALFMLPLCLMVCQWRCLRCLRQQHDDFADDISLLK
# Chain of human CYP1A2, CYP1A2 (gene 1544) (P05177 whole entry, looked up): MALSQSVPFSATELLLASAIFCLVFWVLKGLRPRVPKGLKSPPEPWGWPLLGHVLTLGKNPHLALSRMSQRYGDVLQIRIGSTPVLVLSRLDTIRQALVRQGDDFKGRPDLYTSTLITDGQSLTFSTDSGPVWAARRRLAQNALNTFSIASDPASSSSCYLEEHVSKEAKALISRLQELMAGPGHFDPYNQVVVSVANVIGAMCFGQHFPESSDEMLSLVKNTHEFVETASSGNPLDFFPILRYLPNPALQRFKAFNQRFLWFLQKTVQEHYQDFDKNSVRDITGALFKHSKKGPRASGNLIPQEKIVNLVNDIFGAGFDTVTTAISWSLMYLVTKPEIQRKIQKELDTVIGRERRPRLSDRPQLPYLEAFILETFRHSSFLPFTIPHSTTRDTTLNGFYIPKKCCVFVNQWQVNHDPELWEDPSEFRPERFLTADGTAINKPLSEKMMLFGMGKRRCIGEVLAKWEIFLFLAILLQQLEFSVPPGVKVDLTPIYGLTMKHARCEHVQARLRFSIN
# Chain of human CYP19A1, CYP19A1 (gene 1588) (P11511 whole entry, looked up): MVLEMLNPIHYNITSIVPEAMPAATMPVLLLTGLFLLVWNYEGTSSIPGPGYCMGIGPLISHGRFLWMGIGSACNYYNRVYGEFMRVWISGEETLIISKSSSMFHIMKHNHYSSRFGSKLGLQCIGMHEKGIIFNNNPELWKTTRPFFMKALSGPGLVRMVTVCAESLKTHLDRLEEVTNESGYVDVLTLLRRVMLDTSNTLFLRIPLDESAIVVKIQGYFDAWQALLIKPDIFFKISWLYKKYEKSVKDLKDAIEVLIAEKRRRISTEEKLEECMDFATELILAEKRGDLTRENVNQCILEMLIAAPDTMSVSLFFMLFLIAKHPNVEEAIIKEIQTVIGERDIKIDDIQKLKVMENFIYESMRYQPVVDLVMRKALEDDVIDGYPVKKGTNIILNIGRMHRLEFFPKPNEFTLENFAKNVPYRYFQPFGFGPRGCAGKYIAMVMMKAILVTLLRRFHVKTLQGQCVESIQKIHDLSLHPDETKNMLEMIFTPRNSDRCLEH
# Chain of human CYP1A1, CYP1A1 (gene 1543) (P04798 whole entry, looked up): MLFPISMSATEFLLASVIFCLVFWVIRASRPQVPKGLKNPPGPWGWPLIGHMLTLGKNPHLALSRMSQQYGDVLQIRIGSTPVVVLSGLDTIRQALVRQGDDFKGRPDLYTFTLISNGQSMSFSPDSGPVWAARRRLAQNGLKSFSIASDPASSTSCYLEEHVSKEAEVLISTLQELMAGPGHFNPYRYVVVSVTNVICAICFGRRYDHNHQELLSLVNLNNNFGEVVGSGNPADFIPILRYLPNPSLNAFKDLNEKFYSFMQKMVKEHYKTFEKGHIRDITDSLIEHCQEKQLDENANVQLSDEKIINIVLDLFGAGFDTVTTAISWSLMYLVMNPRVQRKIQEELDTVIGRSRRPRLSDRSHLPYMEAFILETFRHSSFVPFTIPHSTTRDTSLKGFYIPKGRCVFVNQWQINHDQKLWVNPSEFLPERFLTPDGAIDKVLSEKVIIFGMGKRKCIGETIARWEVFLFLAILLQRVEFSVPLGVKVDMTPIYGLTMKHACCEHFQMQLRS
# Chain of human CYP2A6, CYP2A6 (gene 1548) (P11509 whole entry, looked up): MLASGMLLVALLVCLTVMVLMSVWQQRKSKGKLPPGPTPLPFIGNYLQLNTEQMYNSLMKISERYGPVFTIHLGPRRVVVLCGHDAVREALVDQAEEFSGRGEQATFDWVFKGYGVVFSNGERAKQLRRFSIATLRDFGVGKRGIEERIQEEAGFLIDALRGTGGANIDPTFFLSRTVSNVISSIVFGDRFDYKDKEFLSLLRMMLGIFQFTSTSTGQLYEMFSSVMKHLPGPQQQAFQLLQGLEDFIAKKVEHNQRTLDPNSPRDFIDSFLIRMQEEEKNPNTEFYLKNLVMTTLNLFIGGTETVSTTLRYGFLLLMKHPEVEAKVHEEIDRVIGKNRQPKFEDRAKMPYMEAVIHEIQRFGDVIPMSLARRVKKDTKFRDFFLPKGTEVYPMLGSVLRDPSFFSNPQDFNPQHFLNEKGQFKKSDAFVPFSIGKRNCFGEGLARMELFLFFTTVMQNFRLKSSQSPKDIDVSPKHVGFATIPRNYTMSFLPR
# Chain of human AKT serine/threonine Kinase 1 (AKT1), AKT1 (gene 207) (P31749 whole entry, looked up): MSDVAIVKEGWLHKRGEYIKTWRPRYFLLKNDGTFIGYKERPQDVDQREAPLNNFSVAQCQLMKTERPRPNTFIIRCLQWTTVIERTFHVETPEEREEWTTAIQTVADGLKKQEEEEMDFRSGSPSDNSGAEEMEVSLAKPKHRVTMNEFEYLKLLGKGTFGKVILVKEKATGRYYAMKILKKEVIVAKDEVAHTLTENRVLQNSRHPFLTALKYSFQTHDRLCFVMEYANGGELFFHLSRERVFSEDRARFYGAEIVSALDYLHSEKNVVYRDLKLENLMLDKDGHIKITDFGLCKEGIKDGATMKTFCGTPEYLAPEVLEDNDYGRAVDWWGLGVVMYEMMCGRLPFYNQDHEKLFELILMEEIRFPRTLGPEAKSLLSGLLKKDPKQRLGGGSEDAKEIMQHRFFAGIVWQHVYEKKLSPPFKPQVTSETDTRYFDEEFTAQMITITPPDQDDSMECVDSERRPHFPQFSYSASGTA
# Chain of human Acid Phosphatase 1 (ACP1), ACP1 (gene 52) (P24666 whole entry, looked up): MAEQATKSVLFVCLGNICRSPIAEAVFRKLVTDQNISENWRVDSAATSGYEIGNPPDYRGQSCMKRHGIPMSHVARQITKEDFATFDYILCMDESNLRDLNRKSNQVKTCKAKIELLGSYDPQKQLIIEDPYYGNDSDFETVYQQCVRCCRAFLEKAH
# Chain of human CYP2D6, CYP2D6 (gene 1565) (P10635 whole entry, looked up): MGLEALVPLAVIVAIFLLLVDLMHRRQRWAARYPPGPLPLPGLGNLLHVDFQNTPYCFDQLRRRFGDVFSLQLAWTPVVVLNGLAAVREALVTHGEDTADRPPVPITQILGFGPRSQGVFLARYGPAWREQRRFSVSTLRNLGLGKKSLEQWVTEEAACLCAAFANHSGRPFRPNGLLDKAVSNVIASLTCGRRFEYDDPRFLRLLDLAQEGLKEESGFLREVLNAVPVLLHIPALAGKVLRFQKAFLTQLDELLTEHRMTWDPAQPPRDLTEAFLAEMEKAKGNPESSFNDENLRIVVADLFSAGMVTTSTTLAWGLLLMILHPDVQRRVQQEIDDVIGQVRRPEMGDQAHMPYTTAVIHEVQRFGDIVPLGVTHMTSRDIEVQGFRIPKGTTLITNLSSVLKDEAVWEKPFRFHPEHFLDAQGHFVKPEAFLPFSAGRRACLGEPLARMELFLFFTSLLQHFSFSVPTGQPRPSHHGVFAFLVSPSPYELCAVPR
# Chain of human AKT serine/threonine Kinase 2 (AKT2), AKT2 (gene 208) (P31751 whole entry, looked up): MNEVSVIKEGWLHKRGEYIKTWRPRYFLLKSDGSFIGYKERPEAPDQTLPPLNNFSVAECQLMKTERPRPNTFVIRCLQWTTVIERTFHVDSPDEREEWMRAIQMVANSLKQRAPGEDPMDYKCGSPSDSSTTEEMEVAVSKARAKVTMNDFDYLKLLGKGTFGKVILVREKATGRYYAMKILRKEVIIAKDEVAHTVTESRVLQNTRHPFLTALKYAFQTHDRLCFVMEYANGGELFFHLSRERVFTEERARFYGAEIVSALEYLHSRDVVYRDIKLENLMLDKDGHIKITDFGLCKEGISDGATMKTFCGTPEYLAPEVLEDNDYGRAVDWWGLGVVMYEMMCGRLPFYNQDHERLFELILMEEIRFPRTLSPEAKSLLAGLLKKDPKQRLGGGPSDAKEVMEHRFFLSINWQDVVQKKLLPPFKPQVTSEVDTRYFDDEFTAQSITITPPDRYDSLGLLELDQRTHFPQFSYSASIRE
smiles,measurement,setting,value
COCC(C)OCC(C)O (stereo not given),outcome,[1],inactive
same,outcome,[2],inactive
same,outcome,[3],inactive
same,outcome,[4],inactive
same,outcome,[5],inactive
same,outcome,[6],inactive
same,outcome,[7],inactive
CC1=C(/C=C/C(C)=C/C=C/C(C)=C/C(=O)O)C(C)(C)CCC1,AC50,[1],36.5 µM (active)
same,outcome,[2],inactive
same,outcome,[3],inactive
same,AC50,[4],27.5 µM (active)
same,outcome,[5],inactive
same,outcome,[8],inactive
same,AC50,[9],1.43 µM (active)
same,outcome,[10],inactive
same,outcome,[11],inactive
same,outcome,[12],inactive
same,outcome,[13],inactive
CCCCCCCCCCCCCCCS(=O)(=O)Oc1ccccc1,outcome,[1],inactive
same,AC50,[2],5.98 µM (active)
same,outcome,[3],inactive
same,AC50,[4],6.39 µM (active)
same,outcome,[5],inactive
same,AC50,[13],5 µM (active)
ClC1=C(Cl)C(Cl)(Cl)C(Cl)=C1Cl,AC50,[1],13.8 µM (active)
same,AC50,[2],10.4 µM (active)
same,AC50,[3],10.4 µM (active)
same,AC50,[4],5.78 µM (active)
same,AC50,[5],9.48 µM (active)
same,outcome,[13],inactive
c1ccc2c(c1)Cc1ccccc1-2,outcome,[1],inactive
same,outcome,[2],inactive
same,outcome,[3],inactive
same,outcome,[4],inactive
same,outcome,[5],inactive
same,outcome,[14],inactive
CCCOc1sc(C(=O)N2CCC(c3cc(CN)ccc3F)CC2)c(C)c1Br,AC50,[1],11.9 µM (active)
same,AC50,[2],6.22 µM (active)
same,AC50,[3],7.78 µM (active)
same,AC50,[4],5.11 µM (active)
same,AC50,[5],6.68 µM (active)
same,outcome,[9],inactive
same,AC50,[10],8.64 µM (active)
same,AC50,[11],5.25 µM (active)
same,AC50,[15],1.92 µM (active)
same,AC50,[16],14.4 µM (active)
same,AC50,[13],0.68 µM (active)
same,AC50,[14],4.17 µM (active)
N#C[C@@H]1CC(F)(F)CN1C(=O)CNC1CC2CCC(C1)N2c1ncccn1 (stereo not given in full),outcome,[1],inactive
same,AC50,[2],8.08 µM (active)
same,AC50,[3],7.82 µM (active)
same,AC50,[4],9.88 µM (active)
same,AC50,[5],5.45 µM (active)
same,outcome,[17],inactive
same,outcome,[18],inactive
COc1ccc([N+](=O)[O-])cc1N,outcome,[1],inactive
same,outcome,[2],inactive
same,outcome,[3],inactive
same,outcome,[4],inactive
same,outcome,[5],inactive
same,AC50,[8],5.77 µM (active)
same,outcome,[10],inactive
same,outcome,[13],inactive
O=C(O)c1ccccc1C(c1ccc(O)cc1)c1ccc(O)cc1,outcome,[1],inactive
same,outcome,[2],inactive
same,outcome,[3],inactive
same,outcome,[4],inactive
same,outcome,[5],inactive
same,outcome,[6],inactive
same,AC50,[13],5.38 µM (active)
